These results are taken from the supplement of paper PMC6555819.

Holding throughout (test): PBM binding z-score (relative to random genomic background probes); higher = stronger binding; sequences stand for … in GC…GCGATTGACAGCGTAGAATGAAGG
Assay [1] concerns FXR:RXRa (NR concentration 270 nM, RXRa partner concentration 90 nM). The procedure, abridged: (§1)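 The probes on custom Agilent 4×180K protein-binding microarrays were double-stranded, with 34-nt variable regions bearing direct-repeat seeds, single-nucleotide variants, half-site ablations and random human genomic background sequences. Incubation lasted 1 h with ligand-free nuclear receptor dimers in PBS pH 7.4, 2% milk, 0.02% Triton X-100, 1 mM DTT, 0.2 mg/mL BSA and 0.4 mg/ml salmon testes DNA. Antibodies against each partner (one per run) detected bound dimers, and fluorescence scans were regression-normalized. Binding z-scores take the random background probes as reference.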

Assay [2] deals with LXRa:RXRa (NR concentration 270 nM, RXRa partner concentration 90 nM). The procedure, abridged: as §1
Assay [3] concerns LXRa homodimer (NR concentration 270 nM). The procedure, abridged:
as §1

Assay [4] has as its system LXRb:RXRa (NR concentration 270 nM, RXRa partner concentration 90 nM). The procedure, abridged: as §1
Assay [5] concerns LXRb homodimer (NR concentration 270 nM). The procedure, abridged: as §1
Assay [6] concerns PPARa:RXRa (NR concentration 270 nM, RXRa partner concentration 90 nM). The procedure, abridged:
as §1

In assay [7] the test system is PPARg:RXRa (NR concentration 180 nM, RXRa partner concentration 90 nM). The procedure, abridged:
as §1

Assay [8] concerns PPARg:RXRa 270nM:90nM, anti-RXR (NR concentration 270 nM, RXRa partner concentration 90 nM). The procedure, abridged: as §1
Assay [9] has as its system PPARg:RXRa 30nM:10nM, anti-RXR (NR concentration 30 nM, RXRa partner concentration 10 nM). The procedure, abridged: as §1
Assay [10] has as its system PPARg:RXRa 90nM:30nM, anti-RXR (NR concentration 90 nM, RXRa partner concentration 30 nM). The procedure, abridged:
as §1

In assay [11] the test system is PPARg:RXRa DBDmut IVT, anti-RXR (DBD mutation: RXRa K156A/R161A, NR concentration 270 nM, RXRa partner concentration 90 nM). The procedure, abridged:
as §1

The subject of assay [12] is PPARg:RXRa IVT, anti-PPARg (NR concentration 270 nM, RXRa partner concentration 90 nM). The procedure, abridged:
as §1

Assay [13] relates to PPARg DBDmut:RXRa IVT, anti-PPARg (DBD mutation: PPARg1 K132A/R137A, NR concentration 270 nM, RXRa partner concentration 90 nM). The procedure, abridged:
as §1

The test system of assay [14] is PPARg DBDmut IVT, anti-PPARg (DBD mutation: PPARg1 K132A/R137A, NR concentration 270 nM). The procedure, abridged: as §1
In assay [15] the test system is PPARg homodimer (NR concentration 180 nM). The procedure, abridged: as §1
The test system of assay [16] is PXR homodimer (NR concentration 270 nM). The procedure, abridged: as §1
In assay [17] the test system is RARa:RXR (NR concentration 270 nM, RXRa partner concentration 90 nM). The procedure, abridged:
as §1

For assay [18], the system named is RARa homodimer (NR concentration 270 nM). The procedure, abridged:
as §1

Assay [19] relates to RARb:RXRa (NR concentration 270 nM, RXRa partner concentration 90 nM). The procedure, abridged:
as §1

In the case of CGTCAACGTTCAACTAAGGTAACGTAAAGCACGC, the PBM binding z-score in assay [1] was found to be 0.828; in assay [2] it was 0.246; in [3], 0.102; in assay [4], 0.277; in assay [5], 0.346; in [6], 0.566. Besides, the PBM binding z-score in assay [7] is 0.682; in assay [8] it was 0.178; in assay [9], -0.166; in [10], -0.0957; in assay [11] it was -0.0681; in assay [12], 0.225. For the same sequence, the PBM binding z-score in assay [13] was 0.181; in assay [14], -0.155; in [15], 0.349; in assay [16], -0.0969; in assay [17], 2.07; in assay [18], 0.331. In assay [19], this sequence returned a PBM binding z-score of 0.991.

Take AATACAGGGTCGCTAGGCCAGAGTAGGTACGAAT: the PBM binding z-score in [1] is 0.424; in assay [2], 0.524; in assay [3], -0.204; in assay [4], 0.525; in [5], -0.053; in assay [6], 1.37. For the same sequence, the PBM binding z-score in assay [7] amounted to 1.05; in [8], 0.765; in [9] it was 0.105; in assay [10], 0.482; in assay [11], 0.129; in assay [12], 1.16. In addition, the PBM binding z-score is 0.521 in assay [13]; -0.263 in assay [14]; 0.213 in assay [15]; -0.199 in [16]; 0.9 in assay [17]; 0.178 in assay [18]. Moreover, the PBM binding z-score in assay [19] came to 1.49.

ATATGTAGGTCAGCTGGGGTCATTCAGACTAGGC: the PBM binding z-score in assay [1] turned out to be 6.69; in assay [2] it was 6.41; in assay [3] it was 5.01; in assay [4], 5.39; in [5], 1.51; in [6], 6.15. Further, the PBM binding z-score in [7] was 9; in assay [8] it was 7.13; in assay [9] it was 5.31; in assay [10], 7.16; in assay [11] it was 8.08; in [12] it was 8.21. Also, the PBM binding z-score in [13] turned out to be 5.33; in assay [14], 2.2; in assay [15] it was 4.29; in assay [16], 5.2; in assay [17], 6.74; in [18], 1.6. This sequence returned a PBM binding z-score in assay [19] of 4.57.

Regarding TCTTATAGATCAATAGAGGTTAAGAAAGTGCGCT, the PBM binding z-score in assay [1] was 1.14; in [2], 4.21; in assay [3], 0.848; in assay [4], 2; in assay [5], 0.0677; in [6], 1.92. For the same sequence, the PBM binding z-score in assay [7] amounted to 0.685; in [8], 2.02; in [9] it was 3.21; in [10] it was 2.51; in assay [11], 1.88; in [12], 0.653. For the same sequence, the PBM binding z-score in assay [13] stood at 0.623; in [14], 0.528; in assay [15], 1.11; in [16], 0.488; in [17], 1.99; in assay [18], 0.901. Also, the PBM binding z-score in assay [19] turned out to be 1.03.

Regarding ACTAGTAGGTCAGCTGAGGTCACACACAATTCGG, the PBM binding z-score in assay [1] is 6.7; in [2] it was 6.09; in [3], 5.43; in [4], 5.14; in assay [5], 1.5; in assay [6] it was 5.36. The PBM binding z-score was 7.75 in assay [7]; 6.54 in [8]; 4.28 in assay [9]; 6.26 in assay [10]; 7.68 in assay [11]; 7.77 in [12]. Besides, the PBM binding z-score was found to be 2.63 in [13]; 2.31 in assay [14]; 6.08 in assay [15]; 4.54 in [16]; 6.25 in assay [17]; 4.07 in assay [18]. In [19], the PBM binding z-score is 5.01.

Consider CTTTACGGGTCAAGGTTATAGCACGGGTGGTACG, for which the PBM binding z-score in [1] came out at 5.72; in [2] it was 4.66; in assay [3], 1.01; in assay [4], 3.35; in assay [5], 0.665; in assay [6] it was 5.26. The PBM binding z-score in assay [7] turned out to be 5.26; in assay [8], 5.41; in assay [9] it was 2.59; in assay [10], 4.51; in assay [11], 3.74; in [12], 4.39. The PBM binding z-score in assay [13] stood at 1.72; in assay [14] it was 1.23; in assay [15], 2.84; in [16], 0.731; in assay [17] it was 4.6; in assay [18], 0.604. In assay [19], the PBM binding z-score was 4.17.

ATATGTAGGTTACATCGGGGTCATTCAGGCTATG: the PBM binding z-score in assay [1] came to 4.88; in [2], 5.89; in [3] it was 3.8; in [4], 4.91; in assay [5], 1.46; in [6] it was 5.71. The PBM binding z-score in [7] worked out at 7.19; in assay [8] it was 6.35; in assay [9], 4.23; in [10], 5.65; in assay [11] it was 7.87; in [12] it was 7.63. The PBM binding z-score in assay [13] turned out to be 3.44; in assay [14], 3.24; in assay [15], 3.92; in assay [16], 10.3; in [17], 7; in assay [18], 1.93. Besides, the PBM binding z-score in [19] is 3.25.
